The target of assay [1] is Dual specificity protein kinase CLK3 (Homo sapiens) (UniProt P49761). The note with it: at 1 µM.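 Also: each value is the mean inhibition of CLK3.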
The target in assay [2] is Dual specificity tyrosine-phosphorylation-regulated kinase 1A (Homo sapiens) (UniProt Q13627). To be noted: at 0.1 µM.
The target is the same in assay [3]. To be noted: at 1 µM.
Assay [4] has as its target Dual specificity tyrosine-phosphorylation-regulated kinase 1B (Homo sapiens) (UniProt Q9Y463). The note with it: at 0.1 µM.
Assay [5] has the same target. The note with it: at 1 µM.
Assay [6] addresses T1, Dual specificity tyrosine-phosphorylation-regulated kinase 2 (Homo sapiens) (UniProt Q92630).
T1 sequence (whole entry): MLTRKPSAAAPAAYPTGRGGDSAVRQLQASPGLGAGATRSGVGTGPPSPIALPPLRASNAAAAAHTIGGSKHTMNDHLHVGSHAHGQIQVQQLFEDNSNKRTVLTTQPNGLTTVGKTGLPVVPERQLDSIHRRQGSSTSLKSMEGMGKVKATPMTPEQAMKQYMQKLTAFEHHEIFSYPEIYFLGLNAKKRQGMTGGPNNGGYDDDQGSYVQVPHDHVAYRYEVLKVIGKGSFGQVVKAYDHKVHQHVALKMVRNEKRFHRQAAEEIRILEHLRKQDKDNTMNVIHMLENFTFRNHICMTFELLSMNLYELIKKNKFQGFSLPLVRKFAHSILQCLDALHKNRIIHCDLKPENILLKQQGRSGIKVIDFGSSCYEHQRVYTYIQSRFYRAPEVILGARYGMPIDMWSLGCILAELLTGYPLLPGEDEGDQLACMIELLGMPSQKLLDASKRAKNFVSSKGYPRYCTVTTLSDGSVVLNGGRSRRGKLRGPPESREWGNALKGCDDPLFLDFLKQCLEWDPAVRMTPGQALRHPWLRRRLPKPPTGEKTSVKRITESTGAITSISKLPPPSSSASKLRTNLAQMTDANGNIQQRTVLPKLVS
To be noted: at 0.1 µM.

The target in assay [7] is T1, Dual specificity tyrosine-phosphorylation-regulated kinase 2 (Homo sapiens). To be noted: at 1 µM.
Assay [8] concerns the target Glycogen synthase kinase-3 alpha (Homo sapiens) (UniProt P49840). The note with it: at 0.1 µM.
Assay [9] has the same target. To be noted: at 1 µM.
Assay [10] has as its target Glycogen synthase kinase-3 beta (Homo sapiens) (UniProt P49841). To be noted: at 0.1 µM.
Assay [11] shares this target. The note with it: at 1 µM.
The target in assay [12] is Homeodomain-interacting protein kinase 1 (Homo sapiens) (UniProt Q86Z02). To be noted: at 0.1 µM.
Sequence of Homeodomain-interacting protein kinase 1 (Homo sapiens) (Q86Z02 whole entry, looked up): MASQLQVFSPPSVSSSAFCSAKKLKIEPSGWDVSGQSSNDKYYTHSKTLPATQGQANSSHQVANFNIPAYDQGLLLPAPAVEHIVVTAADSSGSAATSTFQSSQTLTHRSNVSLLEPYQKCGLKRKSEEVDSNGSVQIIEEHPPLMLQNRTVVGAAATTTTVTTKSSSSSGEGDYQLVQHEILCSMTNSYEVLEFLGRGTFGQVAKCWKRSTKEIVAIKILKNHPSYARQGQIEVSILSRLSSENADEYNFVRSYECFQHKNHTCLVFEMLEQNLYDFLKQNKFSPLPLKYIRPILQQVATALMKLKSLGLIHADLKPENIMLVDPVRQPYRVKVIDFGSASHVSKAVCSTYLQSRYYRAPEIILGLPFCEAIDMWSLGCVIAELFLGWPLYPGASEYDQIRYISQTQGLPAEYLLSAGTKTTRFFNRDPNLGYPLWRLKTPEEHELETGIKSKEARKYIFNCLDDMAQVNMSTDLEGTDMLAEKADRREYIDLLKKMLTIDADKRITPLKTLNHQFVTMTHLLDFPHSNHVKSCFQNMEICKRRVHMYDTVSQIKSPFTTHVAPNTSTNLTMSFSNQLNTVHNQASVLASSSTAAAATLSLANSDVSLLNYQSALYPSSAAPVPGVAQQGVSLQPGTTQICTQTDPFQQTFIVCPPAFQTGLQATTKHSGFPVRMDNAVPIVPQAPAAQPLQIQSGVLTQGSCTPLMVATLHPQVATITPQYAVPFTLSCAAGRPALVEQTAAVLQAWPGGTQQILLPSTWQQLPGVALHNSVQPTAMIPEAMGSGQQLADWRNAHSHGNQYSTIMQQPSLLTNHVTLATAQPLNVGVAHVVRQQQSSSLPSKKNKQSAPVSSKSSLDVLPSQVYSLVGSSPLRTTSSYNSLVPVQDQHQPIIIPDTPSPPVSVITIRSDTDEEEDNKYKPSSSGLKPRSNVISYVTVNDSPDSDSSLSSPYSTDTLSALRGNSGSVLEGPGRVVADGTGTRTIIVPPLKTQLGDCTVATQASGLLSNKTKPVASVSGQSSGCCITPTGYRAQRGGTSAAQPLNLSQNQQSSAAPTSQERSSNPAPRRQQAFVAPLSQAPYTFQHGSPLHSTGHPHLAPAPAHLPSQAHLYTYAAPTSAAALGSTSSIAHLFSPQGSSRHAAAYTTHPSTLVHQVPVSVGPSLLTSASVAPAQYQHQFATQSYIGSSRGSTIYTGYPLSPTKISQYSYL
The target is the same in assay [13]. To be noted: at 1 µM.
The target of assay [14] is T2, Homeodomain-interacting protein kinase 4 (Homo sapiens) (UniProt Q8NE63).
T2 sequence (whole entry): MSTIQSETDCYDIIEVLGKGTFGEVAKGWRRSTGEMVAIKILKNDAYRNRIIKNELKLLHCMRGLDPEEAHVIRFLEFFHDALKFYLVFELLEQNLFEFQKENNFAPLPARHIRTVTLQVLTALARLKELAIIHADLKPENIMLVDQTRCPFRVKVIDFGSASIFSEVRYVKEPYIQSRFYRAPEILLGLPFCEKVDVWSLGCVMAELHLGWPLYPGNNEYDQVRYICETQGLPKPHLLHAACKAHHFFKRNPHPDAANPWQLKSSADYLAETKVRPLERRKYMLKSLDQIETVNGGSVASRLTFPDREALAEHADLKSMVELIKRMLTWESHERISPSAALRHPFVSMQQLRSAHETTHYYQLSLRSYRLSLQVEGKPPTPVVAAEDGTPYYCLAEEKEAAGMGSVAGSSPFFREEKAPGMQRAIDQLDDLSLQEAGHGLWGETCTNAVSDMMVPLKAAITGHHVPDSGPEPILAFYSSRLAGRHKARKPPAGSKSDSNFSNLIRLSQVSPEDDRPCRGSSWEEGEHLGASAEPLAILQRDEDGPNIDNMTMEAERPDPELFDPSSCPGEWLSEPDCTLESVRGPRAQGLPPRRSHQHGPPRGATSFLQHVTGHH
The note with it: at 0.1 µM.

Assay [15] has as its target T2, Homeodomain-interacting protein kinase 4 (Homo sapiens). The note with it: at 1 µM.
The target in assay [16] is Mitogen-activated protein kinase 9 (Homo sapiens) (UniProt P45984). To be noted: at 0.1 µM.
Sequence of Mitogen-activated protein kinase 9 (Homo sapiens) (P45984 whole entry, looked up): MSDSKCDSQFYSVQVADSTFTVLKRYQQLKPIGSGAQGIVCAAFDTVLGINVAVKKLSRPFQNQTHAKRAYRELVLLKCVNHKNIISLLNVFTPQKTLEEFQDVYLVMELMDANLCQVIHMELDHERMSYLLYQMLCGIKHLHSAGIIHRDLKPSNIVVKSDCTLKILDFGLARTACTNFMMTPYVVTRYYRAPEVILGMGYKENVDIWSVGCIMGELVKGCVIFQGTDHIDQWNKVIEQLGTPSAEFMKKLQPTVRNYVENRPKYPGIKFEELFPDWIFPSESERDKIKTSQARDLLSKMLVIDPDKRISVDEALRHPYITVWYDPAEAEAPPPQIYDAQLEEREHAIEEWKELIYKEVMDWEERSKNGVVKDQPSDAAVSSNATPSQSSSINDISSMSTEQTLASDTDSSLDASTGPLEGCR
Assay [17] shares this target. The note with it: at 1 µM.
In assay [18] the target is Mitogen-activated protein kinase 1 (Homo sapiens) (UniProt P28482). The note with it: at 0.1 µM.
Sequence of Mitogen-activated protein kinase 1 (Homo sapiens) (P28482 whole entry): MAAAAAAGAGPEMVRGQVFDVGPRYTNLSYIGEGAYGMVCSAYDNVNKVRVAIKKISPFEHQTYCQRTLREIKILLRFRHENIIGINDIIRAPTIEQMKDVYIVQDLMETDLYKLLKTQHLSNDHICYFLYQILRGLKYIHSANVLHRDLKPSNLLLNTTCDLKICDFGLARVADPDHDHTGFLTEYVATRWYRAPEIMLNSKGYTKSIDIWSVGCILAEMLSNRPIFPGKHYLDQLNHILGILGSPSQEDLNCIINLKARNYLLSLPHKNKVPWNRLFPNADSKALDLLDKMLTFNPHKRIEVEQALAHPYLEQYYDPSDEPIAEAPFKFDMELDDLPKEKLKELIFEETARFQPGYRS
Assay [19] shares this target. The note with it: at 1 µM.
The target in assay [20] is Mitogen-activated protein kinase 3 (Homo sapiens) (UniProt P27361). To be noted: at 0.1 µM.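 Also: each value is a mean inhibition figure.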
Sequence of Mitogen-activated protein kinase 3 (Homo sapiens) (P27361 whole entry): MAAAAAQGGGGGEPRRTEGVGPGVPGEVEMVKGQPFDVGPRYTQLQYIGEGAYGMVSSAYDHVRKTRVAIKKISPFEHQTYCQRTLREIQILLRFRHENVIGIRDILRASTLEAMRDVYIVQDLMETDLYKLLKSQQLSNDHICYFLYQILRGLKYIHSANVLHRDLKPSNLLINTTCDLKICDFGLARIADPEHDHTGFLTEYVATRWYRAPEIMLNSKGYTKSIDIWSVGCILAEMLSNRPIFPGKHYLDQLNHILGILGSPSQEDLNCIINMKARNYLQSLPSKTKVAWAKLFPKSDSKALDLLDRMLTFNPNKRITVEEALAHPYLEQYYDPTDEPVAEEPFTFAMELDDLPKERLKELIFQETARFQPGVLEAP

Structures are written as SMILES. Values joined by “and” are separate entries in the source; they are usually repeats but may differ in a detail not shown here. Equal entries are not always repeated.

Sequence of Dual specificity protein kinase CLK3 (Homo sapiens) (P49761 whole entry, looked up): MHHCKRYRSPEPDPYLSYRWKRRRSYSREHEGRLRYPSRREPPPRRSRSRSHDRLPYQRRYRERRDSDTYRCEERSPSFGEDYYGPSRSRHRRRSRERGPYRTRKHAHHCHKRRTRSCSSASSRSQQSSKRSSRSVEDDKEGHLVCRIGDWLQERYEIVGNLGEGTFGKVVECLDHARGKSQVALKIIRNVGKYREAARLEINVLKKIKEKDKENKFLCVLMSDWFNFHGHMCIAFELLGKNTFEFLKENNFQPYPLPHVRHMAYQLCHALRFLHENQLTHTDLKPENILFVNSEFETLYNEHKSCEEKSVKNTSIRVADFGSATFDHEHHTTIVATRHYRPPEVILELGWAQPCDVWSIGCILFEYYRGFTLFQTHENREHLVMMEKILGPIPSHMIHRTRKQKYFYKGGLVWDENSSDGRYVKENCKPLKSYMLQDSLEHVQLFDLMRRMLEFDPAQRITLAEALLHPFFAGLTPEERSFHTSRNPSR
Sequence of Glycogen synthase kinase-3 beta (Homo sapiens) (P49841 whole entry, looked up): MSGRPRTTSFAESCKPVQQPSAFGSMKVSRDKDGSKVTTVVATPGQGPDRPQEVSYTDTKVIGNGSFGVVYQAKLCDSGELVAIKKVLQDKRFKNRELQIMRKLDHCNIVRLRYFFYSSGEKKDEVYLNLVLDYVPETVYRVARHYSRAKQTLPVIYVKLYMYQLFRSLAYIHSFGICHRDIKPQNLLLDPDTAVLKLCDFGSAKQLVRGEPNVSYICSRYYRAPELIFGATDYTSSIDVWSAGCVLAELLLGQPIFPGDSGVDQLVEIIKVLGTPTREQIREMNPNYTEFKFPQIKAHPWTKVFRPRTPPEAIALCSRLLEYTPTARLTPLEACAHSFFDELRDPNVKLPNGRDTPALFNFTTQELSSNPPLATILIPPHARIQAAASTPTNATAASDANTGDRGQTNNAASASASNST
Sequence of Dual specificity tyrosine-phosphorylation-regulated kinase 1B (Homo sapiens) (Q9Y463 whole entry, looked up): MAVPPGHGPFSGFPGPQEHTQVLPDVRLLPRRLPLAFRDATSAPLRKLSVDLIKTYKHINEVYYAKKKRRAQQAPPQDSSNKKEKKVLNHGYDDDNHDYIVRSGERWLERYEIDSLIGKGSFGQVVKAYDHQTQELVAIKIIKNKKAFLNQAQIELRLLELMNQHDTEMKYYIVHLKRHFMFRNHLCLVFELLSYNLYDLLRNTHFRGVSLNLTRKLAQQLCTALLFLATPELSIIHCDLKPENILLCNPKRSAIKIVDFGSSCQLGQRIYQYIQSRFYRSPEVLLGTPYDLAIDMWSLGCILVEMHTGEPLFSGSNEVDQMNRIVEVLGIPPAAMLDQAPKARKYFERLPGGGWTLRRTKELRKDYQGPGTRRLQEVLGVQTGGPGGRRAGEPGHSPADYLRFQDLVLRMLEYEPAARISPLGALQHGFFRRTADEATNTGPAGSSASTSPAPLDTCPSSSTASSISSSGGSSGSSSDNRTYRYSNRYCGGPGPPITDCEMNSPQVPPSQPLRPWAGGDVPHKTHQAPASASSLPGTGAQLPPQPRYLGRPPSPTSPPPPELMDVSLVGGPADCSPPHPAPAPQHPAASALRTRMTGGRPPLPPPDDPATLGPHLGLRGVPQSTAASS
Sequence of Glycogen synthase kinase-3 alpha (Homo sapiens) (P49840 2-483 limits assumed): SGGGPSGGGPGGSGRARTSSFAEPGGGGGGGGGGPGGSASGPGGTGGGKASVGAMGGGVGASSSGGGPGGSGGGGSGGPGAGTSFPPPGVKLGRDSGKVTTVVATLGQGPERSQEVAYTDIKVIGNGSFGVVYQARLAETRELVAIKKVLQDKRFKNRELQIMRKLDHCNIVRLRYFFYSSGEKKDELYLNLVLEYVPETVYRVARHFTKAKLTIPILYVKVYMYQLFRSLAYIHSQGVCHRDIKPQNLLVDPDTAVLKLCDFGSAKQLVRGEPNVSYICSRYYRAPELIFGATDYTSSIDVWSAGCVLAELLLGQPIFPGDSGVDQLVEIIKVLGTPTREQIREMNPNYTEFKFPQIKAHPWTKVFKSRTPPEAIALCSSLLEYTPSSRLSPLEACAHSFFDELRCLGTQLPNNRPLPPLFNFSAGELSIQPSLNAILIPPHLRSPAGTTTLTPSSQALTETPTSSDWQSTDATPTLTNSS

In the case of `CNC(=O)c1cncc(/C=C/c2ccccc2C)c1`, the inhibition in assay [1] turned out to be 2.09%; in assay [2], 1.38%; in assay [3], 1.83%; in assay [4], 0.2%; in [5], 0.92%; in [6], 1.99%. In addition, the inhibition in [7] came to 3.1%; in [8], 5.39%; in assay [9] it was 12.3%; in assay [10] it was 5.07%; in assay [11], 10.8%; in assay [12], 2.37%. Also, the inhibition in assay [13] was 3.05%; in assay [14] it was 3.2%; in assay [15], 3.78%; in assay [16], 3.59%; in assay [17], 5.08%; in assay [18], 7.05%. The inhibition in assay [19] came out at 5.85%; in assay [20] it was 4.41%.
`CS(=O)(=O)Nc1ccc(-c2ccc3c(NC(=O)C4CC4)n[nH]c3c2)cc1`: the inhibition in [1] was 4.08%; in [2] it was 1.29%; in assay [3] it was 6.04%; in [4], -0.26%; in assay [5] it was 2.94%; in assay [6], 2.37%. The inhibition is 2.73% in assay [7]; 2.08% in [8]; 7.33% in assay [9]; 1.51% in [10]; 5.37% in assay [11]; -0.91% in assay [12]. Besides, the inhibition in assay [13] was found to be 5.67%; in assay [14], 0.27%; in assay [15], 5.43%; in [16], 2.01%; in assay [17] it was 3.22%; in [18] it was 4.95%. Also, the inhibition in assay [19] stood at 1.75%; in assay [20], 2.3%.
For the compound `Cn1c(-c2nonc2N)nc2cnccc21`, the inhibition worked out at 7.43% in assay [1]; 25.1% in assay [2]; 69.3% in assay [3]; 11.7% in assay [4]; 51.4% in assay [5]; 2.37% in assay [6]. Besides, the inhibition in assay [7] is 10.1%; in [8] it was 10.1%; in [9], 52.1%; in [10], 5.71%; in assay [11], 41.6%; in assay [12], 0.83%. The inhibition in assay [13] is 13.9%; in assay [14], 0.63%; in assay [15], 4.4%; in [16] it was 0.7%; in assay [17] it was 4.16%; in [18], -1.97%. Also, the inhibition in [19] stood at 2.95%; in assay [20], 0.55%.
For the compound `Fc1ccc(Nc2nccc(-c3c(-c4ccc(C(F)(F)F)cc4)nn4ncccc34)n2)cc1F`, the inhibition in assay [1] was 4.71%; in assay [2], 2.73%; in [3], 5.39%; in assay [4] it was 1.21%; in assay [5] it was 2.44%; in assay [6], 2.31%. For the same compound, the inhibition turned out to be 3.44% in assay [7]; 2.05% in [8]; 4.32% in assay [9]; 1.37% in assay [10]; 3.82% in [11]; 0.15% in assay [12]. The inhibition in [13] worked out at 4.43%; in assay [14] it was 0.47%; in [15], 3.47%; in assay [16], 1.98%; in assay [17] it was 3.63%; in assay [18], 3.91%. Also, the results for the inhibition in assay [19] and in assay [20] were 4.05% and 1.81%, respectively.
In the case of `NS(=O)(=O)c1ccc(N/N=C2\C(=O)Nc3cccc(CCc4ccncc4)c32)cc1`, the inhibition in [1] is 1.36%; in assay [2] it was 1.69%; in assay [3], 4.28%; in assay [4] it was 1.6%; in [5] it was 6.1%; in [6], -0.67%. Moreover, the inhibition in assay [7] is -1.25%; in assay [8], 49.5%; in [9], 68%; in [10], 34.1%; in assay [11], 56.4%; in [12], -0.6%. Besides, the inhibition in [13] is 2.62%; in assay [14], 0.72%; in assay [15], 1.64%; in assay [16], -0.3%; in assay [17], 1.61%; in assay [18], 0.92%. Also, the inhibition was 0.88% in assay [19] and -0.55% in assay [20].
Consider `Cc1cc(O)cc(C)c1/C=C/c1cncc(C(=O)OC(C)(C)C)c1`, for which the inhibition worked out at 6.2% in [1]; 5.61% in assay [2]; 8.73% in [3]; 3.58% in assay [4]; 7.3% in [5]; 1.52% in assay [6]. Moreover, the inhibition was found to be 3.56% in assay [7]; 4.43% in [8]; 8.44% in assay [9]; 4.6% in assay [10]; 7.76% in assay [11]; 2.63% in assay [12]. The inhibition in assay [13] is 7.33%; in [14], 1.55%; in [15], 2.43%; in [16] it was 1.52%; in assay [17], 1.71%; in assay [18], 2.41%. The figures for the inhibition in assay [19] and in assay [20] were 4.61% and 1.22%, respectively.
With `Nc1nccc(-c2c(-c3ccc(F)cc3)ncn2C2CCNCC2)n1`, the inhibition in assay [1] was 1.14% and 2.38%; in [2], 0.55% and 2.23%; in assay [3], 3.87% and 4.35%; in [4] it was 2.09% and 2.37%; in [5], 5.26% and 3.56%; in [6], -3.5% and -0.2%. Further, the inhibition in [7] was 1.66% and -0.95%; in assay [8], 0.13% and 1.29%; in assay [9], 2.91% and 3.54%; in [10], -1.49% and 2.54%; in assay [11] it was 2.45% and 5.63%; in assay [12], -0.66% and 2.64%. The inhibition was 7.61% and 4.5% in assay [13]; 0.4% and 1.82% in assay [14]; 8.1% and 1.64% in assay [15]; -4.78% in assay [18]; 0.6% and 1.9% in assay [19]; -1.7% and 0.12% in [20].

(Values after ChEMBL document CHEMBL1961873, “Compounds: GSK PKIS; Assays: Nanosyn kinase panel” (2012).)
